# Reference: PubChem BioAssay (Tox21)
# “And” between values parts separate entries of the source, which are not always exact repeats. Identical values can stand only once. Records with an inconclusive call do not appear. Where a call stands in place of a potency, no number is given. The source made the active and inactive calls. Unless noted, calls come from the whole dose curve.
# Key:
# [1] = Nuclear factor erythroid 2-related factor 2/antioxidant responsive element (Nrf2/ARE) small molecule agonists: luciferase reporter gene qHTS assay in human keratinocytes (AID 1919969); note: nearly all actives have a fitted effect of over 35% in size; note: potency is the fitted concentration of half-maximal effect
# [2] = target: KiSS-1 receptor (Homo sapiens) (UniProt Q969F8); experiment: Human kisspeptin (KISS1R) small molecule agonists, calcium flux assay in KISS1R-HEK293 cells (AID 1920064; active = well fitted activation curve with a large enough effect in the repeat runs)
# Summary of the method: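 Kinetic calcium assay, 1 s sampling over 3 min at Ex/Em 480/540, in HEK293 cells engineered with human KISS1R; compounds delivered in DMSO after 1 h dye loading.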
# [3] = G protein-coupled receptor (GPCR) small molecule agonists, calcium flux assay: HEK293 wild type cell line counter screen (AID 1920065)
# Summary of the method: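 Calcium-sensitive dye, loaded 1 h at 37 C into cells cultured 18 h, reports compound-evoked calcium release as fluorescence (Ex/Em 480/540), measured over 3 min. Agonist mode; 15-point titrations, triplicate.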
# [4] = p53 small molecule agonists, cell-based qHTS assay with rat liver microsomes (AID 1963578)
# Summary of the method: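 With rat liver microsomes and NADPH present (0.5 mg/mL final each), p53RE-bla cells are treated with compound for 16 h at 37 C. LiveBLAzer detection mixture is then applied for 2 h at room temperature in the dark.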
# [5] = p53 small molecule agonists, cell-based qHTS assay with human liver microsomes: qHTS cell viability counter screen (AID 1963579); note: nearly all actives have a fitted effect of over 45% in size
# Summary of the method: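 In this multiplexed counter screen, the reporter plates were subsequently treated with CellTiter-Glo so that cell viability, reflected by luminescence, could be recorded for p53RE-bla cells dosed 16 h with compounds under microsomal activation (HLM and NADPH).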
# [6] = p53 small molecule agonists, cell-based qHTS assay with rat liver microsomes: qHTS cell viability counter screen (AID 1963580); note: nearly all actives have a fitted effect of over 45% in size
# Summary of the method: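 HCT-116 p53RE-bla, 4,000 cells/well, 5 h pre-incubation; cpd + rat liver microsomes 0.5 mg/mL + NADPH 0.5 mg/mL (final); 16 h, 37 C; CellTiter-Glo, 30 min RT; luminescence.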
# [7] = target: 5-hydroxytryptamine receptor 2A (Homo sapiens) (UniProt P28223); experiment: 5-hydroxytryptamine receptor 2A (HTR2A) small molecule antagonists, cell-based qHTS assay (AID 1963586); note: nearly all actives have a fitted effect of over 45% in size; note: potency is the fitted concentration of half-maximal effect
# Summary of the method: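 Antagonist-mode intracellular calcium assay: DOI (4 nM) added after 5 min compound pre-incubation at room temperature to dye-loaded HTR2A-CHO cells. Fluorescence followed for 3 min, sampled every second.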
# [8] = target: 5-hydroxytryptamine receptor 2A (Homo sapiens) (UniProt P28223); experiment: 5-hydroxytryptamine receptor 2A (HTR2A) small molecule agonists, cell-based qHTS assay (AID 1963587); note: nearly all actives have a fitted effect of over 30% in size; note: potency is the fitted concentration of half-maximal effect
# Summary of the method: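 Kinetic calcium-flux fluorescence (2 min, 1 sec intervals) after compound addition in agonist mode. HTR2A-CHO cells were cultured 18 h, then dye-loaded 1 h at 37 C.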
# [9] = target: Muscarinic acetylcholine receptor M1 (Homo sapiens) (UniProt P11229); experiment: Cholinergic receptor muscarinic 1 (CHRM1) small molecule antagonists, cell-based qHTS assay (AID 1963588); note: nearly all actives have a fitted effect of over 40% in size; note: potency is the fitted concentration of half-maximal effect
# Summary of the method: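 CHRM1-CHO calcium-flux assay, antagonist mode. Cells were seeded 18 h, dye-loaded 1 h at 37 C and given compound for 5 min at RT, then acetylcholine was added at 50nM. FDSS fluorescence was read 3 min; 15 concentrations, three runs.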
# [10] = target: Muscarinic acetylcholine receptor M1 (Homo sapiens) (UniProt P11229); experiment: Cholinergic receptor muscarinic 1 (CHRM1) small molecule agonists, cell-based qHTS assay (AID 1963589); note: nearly all actives have a fitted effect of over 35% in size
# Summary of the method: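 Measures agonist-induced intracellular calcium rise. Stable human CHRM1 CHO line, 1 h dye load at 37 C, compounds from DMSO, kinetic fluorescence read.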
# [11] = cAMP Responsive Elements (CRE) small molecule agonists, cell-based qHTS assay (AID 1963590)
# Summary of the method: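 A CRE-responsive beta-lactamase reporter in HEK 293T cells was used. Treatment ran 3 h at 37 C; detection used LiveBLAzer B/G FRET substrate for 2 h at room temperature.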
# [12] = cAMP Responsive Elements (CRE) small molecule antagonists, cell-based qHTS assay (AID 1963591; active = well fitted inhibition curve with a large enough effect in the signal ratio in the repeat runs, not every such curve was filed as active; the % refers to the signal ratio)
# Summary of the method: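 HEK293T cells carrying a CRE-driven beta-lactamase reporter receive compound and NKH477 (0.25 uM final) for 3 h. Fluorescence from LiveBLAzer B/G FRET substrate is read after 2 h at room temperature.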
# [13] = target: D(2) dopamine receptor (Homo sapiens) (UniProt P14416); experiment: Dopamine D2 receptor (DRD2) small molecule agonists, cell-based qHTS assay (AID 1963594); note: nearly all actives have a fitted effect of over 35% in size
# Summary of the method: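 cAMP accumulation in DRD2-HEK293 cells measured by HTRF after 1 h detection; compounds added 10 min before NKH477 (200nM […]) forskolin-analogue stimulation, 30 min at room temperature, with Ro20-1724 present at 0.1 mM final.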
# [14] = target: D(2) dopamine receptor (Homo sapiens) (UniProt P14416); experiment: Dopamine D2 receptor (DRD2) small molecule antagonists, cell-based qHTS assay (AID 1963595; active = well fitted inhibition curve with a large enough effect in the signal ratio in the repeat runs, with a control signal flat; the % refers to the signal ratio; note: potency is the fitted concentration of half-maximal effect)
# Summary of the method: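 In this cell-based antagonist screen, compounds act for 10 min at room temperature before a 30 min challenge with 12 nM quinpirole and 200 nM NKH477. cAMP is quantified by HTRF competition in DRD2-HEK293 cells containing 0.1 mM Ro20-1724.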
# [15] = p53 small molecule agonists, cell-based qHTS assay with human liver microsomes (AID 1963577);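 note: p53 response element beta-lactamase reporter cells with liver microsomes plus NADPH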
# Summary of the method: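 16 h, 37 C exposure of p53RE-bla cells to compounds with human liver microsomes and NADPH (0.5 mg/mL final each); detection via LiveBLAzer mixture, 2 h dark at room temperature.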
# [16] = p53 small molecule agonists, cell-based qHTS assay: qHTS cell viability counter screen (AID 1963581); note: nearly all actives have a fitted effect of over 45% in size
# Summary of the method: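 Following 5 h attachment, HCT-116 p53RE-bla cells took up compound for 16 h at 37 C; the reporter was read with B/G FRET substrate (2 h RT), and viability then via CellTiter-Glo ATP luminescence.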
# [17] = p53 small molecule agonists, cell-based qHTS assay (AID 1963582; active = well fitted activation curve with a large enough effect in the signal ratio in the repeat runs, not every such curve was filed as active; the % refers to the signal ratio)
# Summary of the method: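 In this cell-based concentration-response screen, a p53 response element drives beta-lactamase; cells received DMSO-borne compounds after 5 h culture and were incubated a further 16 h before FRET substrate development.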
# [18] = target: Beta-2 adrenergic receptor (Homo sapiens) (UniProt P07550); experiment: Adrenergic beta2 receptor (ADRB2) small molecule antagonists, cell-based qHTS assay (AID 1963592); note: series mostly up to about 92 µM; nearly all actives have a fitted effect of over 50% in size
# Summary of the method: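 Cells (CHO, stable ADRB2 overexpression) incubated 18-20hr at 37C; compounds added from DMSO; agonist mix (1nM isoproterenol, 100uM IBMX, 25uM Ro-20-1724) added; 0.5hr RT; d2-cAMP and anti-cAMP-cryptate added; 1hr RT; 665/615 nm read.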
# [19] = target: Beta-2 adrenergic receptor (Homo sapiens) (UniProt P07550); experiment: Adrenergic beta2 receptor (ADRB2) small molecule agonists, cell-based qHTS assay (AID 1963593);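 note: CHO cells stably overexpressing human ADRB2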
# Summary of the method: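 CHO cells stably over-expressing ADRB2 were plated overnight at 37C, then dosed with compounds plus a stimulation mix containing 100uM IBMX and 25uM Ro-20-1724 for 0.5hr at room temperature. cAMP was measured by HTRF competition, 1hr.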
# Muscarinic acetylcholine receptor M1 (Homo sapiens), sequence (P11229 whole entry, looked up): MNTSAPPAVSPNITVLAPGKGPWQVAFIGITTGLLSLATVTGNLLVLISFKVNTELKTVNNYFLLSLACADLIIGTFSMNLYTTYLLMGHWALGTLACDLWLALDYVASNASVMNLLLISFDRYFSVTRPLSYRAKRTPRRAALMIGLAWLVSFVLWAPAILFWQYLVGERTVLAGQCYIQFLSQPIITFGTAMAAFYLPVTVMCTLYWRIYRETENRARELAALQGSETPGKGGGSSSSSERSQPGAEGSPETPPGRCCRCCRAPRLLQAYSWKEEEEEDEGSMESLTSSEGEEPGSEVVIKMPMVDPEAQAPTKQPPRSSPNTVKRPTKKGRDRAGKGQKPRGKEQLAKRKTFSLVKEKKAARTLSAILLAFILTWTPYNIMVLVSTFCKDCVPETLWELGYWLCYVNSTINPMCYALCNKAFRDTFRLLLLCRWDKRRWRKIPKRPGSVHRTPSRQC
# 5-hydroxytryptamine receptor 2A (Homo sapiens), sequence (P28223 whole entry, looked up): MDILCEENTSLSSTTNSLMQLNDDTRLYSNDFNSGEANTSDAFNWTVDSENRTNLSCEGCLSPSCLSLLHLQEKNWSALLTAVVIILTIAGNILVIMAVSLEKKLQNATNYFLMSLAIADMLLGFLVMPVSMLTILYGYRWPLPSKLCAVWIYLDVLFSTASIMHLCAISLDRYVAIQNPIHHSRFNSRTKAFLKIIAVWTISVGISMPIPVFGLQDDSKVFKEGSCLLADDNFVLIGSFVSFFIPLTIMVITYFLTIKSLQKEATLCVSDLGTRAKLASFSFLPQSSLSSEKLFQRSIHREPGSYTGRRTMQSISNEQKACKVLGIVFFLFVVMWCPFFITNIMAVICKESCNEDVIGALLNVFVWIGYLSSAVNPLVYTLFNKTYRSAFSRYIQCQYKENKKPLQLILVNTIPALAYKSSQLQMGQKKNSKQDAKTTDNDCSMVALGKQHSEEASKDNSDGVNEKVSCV
# KiSS-1 receptor (Homo sapiens), sequence (Q969F8 whole entry, looked up): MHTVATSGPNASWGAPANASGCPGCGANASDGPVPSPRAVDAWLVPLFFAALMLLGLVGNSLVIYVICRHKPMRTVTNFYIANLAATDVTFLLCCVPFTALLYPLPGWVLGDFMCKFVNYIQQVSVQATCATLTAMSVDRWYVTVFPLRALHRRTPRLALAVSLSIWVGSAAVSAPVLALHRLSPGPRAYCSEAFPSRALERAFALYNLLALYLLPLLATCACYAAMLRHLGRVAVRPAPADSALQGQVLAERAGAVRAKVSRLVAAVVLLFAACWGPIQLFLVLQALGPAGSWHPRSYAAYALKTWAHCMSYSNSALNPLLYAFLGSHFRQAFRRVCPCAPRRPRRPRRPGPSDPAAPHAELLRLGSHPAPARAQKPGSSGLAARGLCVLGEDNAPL
# D(2) dopamine receptor (Homo sapiens), sequence (P14416 whole entry, looked up): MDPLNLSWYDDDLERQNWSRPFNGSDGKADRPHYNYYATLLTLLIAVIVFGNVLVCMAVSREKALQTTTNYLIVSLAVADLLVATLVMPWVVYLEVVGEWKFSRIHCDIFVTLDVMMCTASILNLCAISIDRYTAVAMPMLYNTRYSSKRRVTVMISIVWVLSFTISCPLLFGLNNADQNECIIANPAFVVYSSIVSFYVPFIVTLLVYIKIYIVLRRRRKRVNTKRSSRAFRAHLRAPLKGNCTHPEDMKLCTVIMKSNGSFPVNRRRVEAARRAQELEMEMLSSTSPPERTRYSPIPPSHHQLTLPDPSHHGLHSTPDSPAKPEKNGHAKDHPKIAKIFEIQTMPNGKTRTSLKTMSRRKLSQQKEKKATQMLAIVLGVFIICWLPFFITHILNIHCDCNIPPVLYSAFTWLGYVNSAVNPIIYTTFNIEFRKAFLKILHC
# Beta-2 adrenergic receptor (Homo sapiens), sequence (P07550 whole entry, looked up): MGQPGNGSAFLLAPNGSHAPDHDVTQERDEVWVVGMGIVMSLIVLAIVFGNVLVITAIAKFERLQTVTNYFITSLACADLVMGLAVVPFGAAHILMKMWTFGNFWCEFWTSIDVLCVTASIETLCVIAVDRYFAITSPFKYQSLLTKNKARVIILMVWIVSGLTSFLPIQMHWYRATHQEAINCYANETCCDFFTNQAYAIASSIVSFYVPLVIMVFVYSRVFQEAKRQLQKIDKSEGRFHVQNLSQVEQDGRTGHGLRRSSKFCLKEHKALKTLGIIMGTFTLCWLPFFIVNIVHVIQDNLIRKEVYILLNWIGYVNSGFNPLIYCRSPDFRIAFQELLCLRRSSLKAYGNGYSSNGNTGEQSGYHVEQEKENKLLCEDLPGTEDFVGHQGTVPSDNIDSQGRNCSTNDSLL
Compound,Potency [1],Potency [2],Potency [3],Potency [4],Potency [5],Potency [6],Potency [7],Potency [8],Potency [9],Potency [10],Potency [11],Potency [12],Potency [13],Potency [14],Potency [15],Potency [16],Potency [17],Potency [18],Potency [19]
Cc1nc(N)nc(N)c1-c1ccc(Cl)c(Cl)c1,inactive,inactive,inactive,inactive,inactive,inactive,inactive,inactive,7.29 µM (active),inactive,inactive,inactive,inactive,inactive,–,–,–,–,–
Oc1ccc(-c2ccccc2)c(Cl)c1,54.5 µM (active),inactive,inactive,inactive,–,inactive,26.5 µM (active),–,inactive,inactive,–,–,inactive,inactive,inactive,inactive,inactive,inactive,inactive
CCOc1ccc2nc3cc(N)ccc3c(N)c2c1,29.8 µM (active),inactive,inactive,inactive,–,inactive,inactive,inactive,inactive,inactive,–,–,inactive,inactive,inactive,inactive,–,inactive,–
CCN(CC)CCOC(=O)C1(C2CCCCC2)CCCCC1,inactive,inactive,inactive,–,inactive,inactive,–,–,–,–,–,–,–,–,–,–,–,inactive,–
CC[N+](C)(CC)CC,inactive,inactive,inactive,–,inactive,inactive,inactive,inactive,inactive,inactive,inactive,inactive,inactive,inactive,inactive,inactive,inactive,inactive,inactive
CCc1nn(CCCN2CCN(c3cccc(Cl)c3)CC2)c(=O)n1CCOc1ccccc1,inactive,inactive,inactive,inactive,–,inactive,–,–,–,–,–,–,inactive,–,inactive,inactive,inactive,–,–
Oc1c(I)cc(Cl)c2cccnc12,2.16 µM (active) and 3.35 µM (active),inactive,inactive,inactive,inactive,–,inactive,inactive,inactive,inactive,inactive,inactive,inactive,inactive,inactive,inactive,inactive,inactive,–
CCCCCCCCCCCCCCCCC(C(=O)O)C(O)(CC(=O)O)C(=O)O (stereo not given),inactive,inactive,inactive,inactive,inactive,inactive,13 µM (active),–,inactive,inactive,inactive,inactive,inactive,inactive,–,–,inactive,–,inactive
CC(C)(C)CC(C)(C)c1ccc(OCCO)cc1,inactive,inactive,–,inactive,inactive,inactive,inactive,–,–,inactive,–,–,inactive,inactive,inactive,inactive,inactive,inactive,–
CCCCC(CC)CNCC(CC)CCCC (stereo not given),inactive,inactive,inactive,–,–,–,–,inactive,inactive,–,inactive,inactive,inactive,–,–,inactive,–,inactive,inactive
CCc1ccc(O)c(C(C)(C)C)c1,inactive,inactive,inactive,–,inactive,–,–,49 µM (active),37.5 µM (active),inactive,–,–,inactive,–,–,inactive,–,inactive,–
OCCN1CCN(CCCN2c3ccccc3Sc3ccc(Cl)cc32)CC1,inactive,inactive,inactive,inactive,inactive,inactive,–,–,–,–,–,–,inactive,–,–,inactive,–,–,–
CN[C@H]1CC[C@@H](c2ccc(Cl)c(Cl)c2)c2ccccc21,inactive,inactive,–,–,inactive,inactive,–,–,–,–,–,inactive,inactive,15 µM (active),inactive,inactive,inactive,inactive,–
NC(N)=N/N=C/c1c(Cl)cccc1Cl,inactive,inactive,inactive,inactive,–,inactive,–,–,–,–,inactive,inactive,inactive,inactive,inactive,inactive,inactive,inactive,inactive
